Tests used:
Test in all cases: PBM binding z-score (relative to random genomic background probes); higher = stronger binding; sequences stand for … in GC…GCGATTGACAGCGTAGAATGAAGG
[1] = tested on: FXR:RXRa (NR concentration 270 nM, RXRa partner concentration 90 nM)
In short: (§1)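 For binding z-scores, the reference was random background probes on custom Agilent 4×180K protein-binding microarrays. These arrays were incubated 1 h with ligand-free nuclear receptor dimers in PBS pH 7.4, 2% milk, 0.02% Triton X-100, 1 mM DTT, 0.2 mg/mL BSA and 0.4 mg/ml salmon testes DNA. Fluorescence was scanned after antibody detection of each partner (one per run) and regression-normalized.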

[2] = tested on: LXRa:RXRa (NR concentration 270 nM, RXRa partner concentration 90 nM)
In short: as §1

[3] = tested on: LXRa homodimer (NR concentration 270 nM)
In short: as §1

[4] = tested on: LXRb:RXRa (NR concentration 270 nM, RXRa partner concentration 90 nM)
In short: as §1

[5] = tested on: LXRb homodimer (NR concentration 270 nM)
In short: as §1

[6] = tested on: PPARa:RXRa (NR concentration 270 nM, RXRa partner concentration 90 nM)
In short: as §1

[7] = tested on: PPARg:RXRa (NR concentration 180 nM, RXRa partner concentration 90 nM)
In short: as §1

[8] = tested on: PPARg:RXRa 270nM:90nM, anti-RXR (NR concentration 270 nM, RXRa partner concentration 90 nM)
In short: as §1

[9] = tested on: PPARg:RXRa 30nM:10nM, anti-RXR (NR concentration 30 nM, RXRa partner concentration 10 nM)
In short: as §1

[10] = tested on: PPARg:RXRa 90nM:30nM, anti-RXR (NR concentration 90 nM, RXRa partner concentration 30 nM)
In short: as §1

[11] = tested on: PPARg:RXRa DBDmut IVT, anti-RXR (DBD mutation: RXRa K156A/R161A, NR concentration 270 nM, RXRa partner concentration 90 nM)
In short: as §1

[12] = tested on: PPARg:RXRa IVT, anti-PPARg (NR concentration 270 nM, RXRa partner concentration 90 nM)
In short: as §1

[13] = tested on: PPARg DBDmut:RXRa IVT, anti-PPARg (DBD mutation: PPARg1 K132A/R137A, NR concentration 270 nM, RXRa partner concentration 90 nM)
In short: as §1

[14] = tested on: PPARg DBDmut IVT, anti-PPARg (DBD mutation: PPARg1 K132A/R137A, NR concentration 270 nM)
In short: as §1

[15] = tested on: PPARg homodimer (NR concentration 180 nM)
In short: as §1

[16] = tested on: PXR:RXRa (NR concentration 270 nM, RXRa partner concentration 90 nM)
In short: as §1

[17] = tested on: PXR homodimer (NR concentration 270 nM)
In short: as §1

[18] = tested on: RARa:RXR (NR concentration 270 nM, RXRa partner concentration 90 nM)
In short: as §1

[19] = tested on: RARa homodimer (NR concentration 270 nM)
In short: as §1

[20] = tested on: RARb:RXRa (NR concentration 270 nM, RXRa partner concentration 90 nM)
In short: as §1

Row | Sequence | PBM binding z-score [1] | PBM binding z-score [2] | PBM binding z-score [3] | PBM binding z-score [4] | PBM binding z-score [5] | PBM binding z-score [6] | PBM binding z-score [7] | PBM binding z-score [8] | PBM binding z-score [9] | PBM binding z-score [10] | PBM binding z-score [11] | PBM binding z-score [12] | PBM binding z-score [13] | PBM binding z-score [14] | PBM binding z-score [15] | PBM binding z-score [16] | PBM binding z-score [17] | PBM binding z-score [18] | PBM binding z-score [19] | PBM binding z-score [20]
1 | GGAACGAGGGCATTCGAGTTGAAAGCATGGCGAT | 1.15 | 2.67 | -0.268 | 0.406 | -1.04 | 1.85 | 0.762 | 0.887 | -0.332 | 0.259 | 2.58 | 2.01 | -0.14 | -0.111 | 0.301 | 3.96 | 1.15 | 1.18 | -0.521 | 1.71
2 | AGAATGAGGTAATTAAGATCAGGGAATTGCGGTC | 0.0653 | 0.204 | -0.0232 | -0.116 | -0.24 | 0.241 | 0.544 | 0.141 | -0.00971 | -0.0571 | 2.2 | 1.37 | 0.265 | -0.0371 | -0.649 | -0.0568 | 0.153 | 0.224 | -0.15 | 0.0669
3 | CCTACTGTGCCATCAGGTCATTGATATCAACGTT | 2.23 | 2.1 | 2.57 | 2.75 | 1.14 | 2.82 | 2.29 | 3.15 | 1.39 | 2.7 | 4.55 | 4.14 | 2.09 | 1.29 | 2.2 | 2.45 | 1.76 | 2.79 | 2.21 | 2.25
4 | TCATATAGGTAGATGCTAGGTGAAAGTCCGATCT | 0.567 | 0.862 | 0.165 | 0.357 | -0.423 | 0.819 | 0.568 | 1.87 | 3.53 | 2.7 | 2.54 | 0.996 | 0.387 | 0.246 | 0.348 | 0.415 | 0.366 | 0.657 | 0.534 | 0.174
5 | TCATATAGGTAAGGGTGAAAGTCGAACGATATGA | 0.857 | 0.803 | -0.00999 | 0.694 | -0.563 | 2.47 | 2.7 | 3.29 | 3.87 | 3.72 | 2.65 | 2.84 | 1.53 | 1.28 | 1.03 | 0.664 | 0.181 | 1.14 | 0.462 | 1.13
6 | TCTAGCAGGCCAGAGGGACACTCAAGAGGTACGG | -0.341 | -0.607 | -1.2 | -0.951 | -1.48 | -0.201 | 0.823 | 1.13 | 1.39 | 1.15 | 0.376 | -0.183 | -1.54 | -1.73 | -1.07 | -0.803 | -0.661 | -1.02 | -0.883 | 0.0919
7 | TCGCGTAGGTTAGTCGGGGCATTCAGCCAACATA | 0.0922 | -0.043 | -0.337 | 0.83 | -0.797 | 0.69 | -0.444 | 0.614 | 0.929 | 0.992 | 0.798 | 0.382 | -0.631 | -0.248 | -0.58 | 0.226 | -0.158 | 0.335 | -0.333 | 0.559
8 | CCGACTGGGGCAAAAAGGTTACCATACCATCCGG | 0.468 | 0.384 | -0.0503 | 1.14 | -0.735 | 2.38 | 1.48 | 1.95 | 0.214 | 1.25 | 2.47 | 2.82 | -0.595 | -1.12 | 0.536 | 1.1 | -0.0306 | 1.87 | 0.158 | 2.05
9 | CCTATCAGGCCAGGGTCACTCAAGCATTTCGCTT | 2.19 | 1.74 | -0.264 | 2.23 | -0.67 | 3.33 | 0.918 | 1.93 | -0.162 | 0.886 | 0.0359 | 1.06 | -1.33 | -0.669 | 1.28 | 2.59 | -0.206 | 3.5 | 0.157 | 2.74
10 | CATACAGGGTCAGCTAGGCCAGACTAGGGACGGC | 4.02 | 2.77 | -0.135 | 1.97 | 0.282 | 4.06 | 3.31 | 2.8 | 0.502 | 1.8 | 1.3 | 2.37 | 0.631 | 0.373 | 0.901 | 2.01 | 0.149 | 2.36 | 0.259 | 3.94
11 | TCATATAGGTAAATACTAGGTGAAAGTCCGATCT | 1.19 | 1.08 | 0.534 | 0.889 | 0.276 | 2.16 | 2.46 | 3.26 | 4.4 | 3.92 | 4.28 | 4.37 | 1.5 | 1.37 | 1.15 | 0.747 | 0.389 | 1.15 | 1.65 | 0.482
12 | ACTAGCAGGCCAAGTTTGGGTGACTCAAACAAAG | -0.397 | -0.73 | -0.818 | -0.554 | -0.715 | -0.036 | -0.341 | -0.319 | -0.347 | -0.213 | 0.661 | 0.765 | -1.13 | -1.09 | -0.815 | -0.475 | -0.715 | -0.198 | -0.374 | 0.418
13 | TCTGCTAGGTCAACGCTGGTCAGCTAATCTGCTA | 3.47 | 3.1 | -0.234 | 1.74 | -0.356 | 3.27 | 2.09 | 3.24 | 1.85 | 2.54 | 4.5 | 4.5 | 0.648 | 0.00924 | 1.34 | 2 | -1.26 | 2.35 | -1.41 | 4.16
14 | GATACAGGGTCACCTAGAGGCCAGAGTATGGAAA | 6.92 | 4.72 | -0.102 | 3.99 | -0.035 | 5.79 | 6.93 | 6.02 | 2.71 | 4.91 | 2.73 | 4.97 | 2.46 | 1.14 | 3.21 | 4.54 | 0.0767 | 6.04 | 0.306 | 4.56
15 | ATCGAAAGGTCGAGGTGGGTATAGAGAAAGGGAA | 4.46 | 3.55 | 0.722 | 3.12 | 0.942 | 4.74 | 2.59 | 3.11 | 1.17 | 1.97 | 0.271 | 1.55 | 0.846 | 1.16 | 2.17 | 2.99 | 0.988 | 3.5 | 1.9 | 4.34

From the supplement of paper PMC6555819
